Data on two sequences can be found in article PMC7862700, “An all-to-all approach to the identification of sequence-specific readers for epigenetic DNA modifications on cytosine”.

Common to all, as to test: DAPPL (digital affinity profiling via proximity ligation, sequencing); 10 mM Tris-HCl pH 7.5, 50 mM NaCl, 1 mM DTT, 4% glycerol, room temperature, 30 min; GST-TFs on glutathione beads, 16-mer random dsDNA library, 0.1% formaldehyde crosslink after washing; high values mean tight binding
One assay addresses T1, FLI1 (Homo sapiens, UniProt Q01543 1-452).
T1 sequence: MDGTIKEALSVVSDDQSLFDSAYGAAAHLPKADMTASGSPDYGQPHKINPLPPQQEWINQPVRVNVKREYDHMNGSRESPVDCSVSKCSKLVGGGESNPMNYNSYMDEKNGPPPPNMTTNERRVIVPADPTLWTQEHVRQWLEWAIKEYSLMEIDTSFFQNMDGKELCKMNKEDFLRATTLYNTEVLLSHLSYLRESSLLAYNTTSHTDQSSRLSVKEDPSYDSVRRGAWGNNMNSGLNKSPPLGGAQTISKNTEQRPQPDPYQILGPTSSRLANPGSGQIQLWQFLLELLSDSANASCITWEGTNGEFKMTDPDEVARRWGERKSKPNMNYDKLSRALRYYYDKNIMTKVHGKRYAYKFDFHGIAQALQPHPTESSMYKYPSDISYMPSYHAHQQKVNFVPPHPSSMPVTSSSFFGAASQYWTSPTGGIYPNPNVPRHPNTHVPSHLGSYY
The conditions noted are these: protein: recombinant; tags: N-terminal GST; dsDNA, one strand shown. The procedure, abridged: (§1)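 Each value of binding signal is a hexamer's read frequency for a factor divided by the same hexamer's frequency in the tag-only sample. Barcoded, bead-captured GST fusions of human transcription factors made in yeast were pooled with that sample and incubated with 200 nmole of a random double-stranded 16-mer DNA library in Tris/NaCl/DTT/glycerol buffer at room temperature for 30 min. Washing, 0.1% formaldehyde crosslinking, proximity ligation, PCR and Illumina NextSeq500 sequencing followed.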

In another assay the target is T2, ELK1 (Homo sapiens, UniProt P19419 1-428).
T2 sequence: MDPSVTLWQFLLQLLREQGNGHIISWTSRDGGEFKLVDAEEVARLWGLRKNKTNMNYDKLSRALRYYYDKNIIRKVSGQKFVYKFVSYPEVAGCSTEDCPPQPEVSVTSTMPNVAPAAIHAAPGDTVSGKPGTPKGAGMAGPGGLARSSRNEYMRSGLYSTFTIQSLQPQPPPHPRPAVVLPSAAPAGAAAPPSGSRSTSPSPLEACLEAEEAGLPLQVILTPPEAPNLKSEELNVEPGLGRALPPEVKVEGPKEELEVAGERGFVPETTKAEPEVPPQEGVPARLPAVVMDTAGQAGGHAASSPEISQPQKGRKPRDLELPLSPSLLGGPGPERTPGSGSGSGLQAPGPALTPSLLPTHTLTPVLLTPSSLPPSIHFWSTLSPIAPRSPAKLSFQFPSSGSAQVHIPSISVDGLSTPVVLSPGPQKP
To be noted: protein: recombinant; tags: N-terminal GST; dsDNA, one strand shown. The procedure, abridged: as §1

For a further assay, the target named is T3, GABPA (Homo sapiens, UniProt Q06546 1-454).
T3 sequence: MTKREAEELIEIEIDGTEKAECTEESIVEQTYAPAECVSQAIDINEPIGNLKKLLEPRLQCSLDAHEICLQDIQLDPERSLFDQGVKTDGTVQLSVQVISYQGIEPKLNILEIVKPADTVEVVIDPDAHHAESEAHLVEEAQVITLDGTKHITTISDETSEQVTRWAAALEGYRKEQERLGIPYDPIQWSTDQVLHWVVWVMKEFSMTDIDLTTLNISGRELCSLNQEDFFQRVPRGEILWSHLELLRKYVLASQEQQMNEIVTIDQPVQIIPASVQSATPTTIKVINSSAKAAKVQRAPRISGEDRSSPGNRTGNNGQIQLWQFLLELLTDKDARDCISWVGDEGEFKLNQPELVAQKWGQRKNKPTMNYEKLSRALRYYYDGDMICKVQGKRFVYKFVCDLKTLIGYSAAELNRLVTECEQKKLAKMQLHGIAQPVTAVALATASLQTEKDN
To be noted: protein: recombinant; tags: N-terminal GST; dsDNA, one strand shown. The procedure, abridged:
as §1

A further assay concerns the target T4, ERG (Homo sapiens, UniProt P11308 1-479).
T4 sequence: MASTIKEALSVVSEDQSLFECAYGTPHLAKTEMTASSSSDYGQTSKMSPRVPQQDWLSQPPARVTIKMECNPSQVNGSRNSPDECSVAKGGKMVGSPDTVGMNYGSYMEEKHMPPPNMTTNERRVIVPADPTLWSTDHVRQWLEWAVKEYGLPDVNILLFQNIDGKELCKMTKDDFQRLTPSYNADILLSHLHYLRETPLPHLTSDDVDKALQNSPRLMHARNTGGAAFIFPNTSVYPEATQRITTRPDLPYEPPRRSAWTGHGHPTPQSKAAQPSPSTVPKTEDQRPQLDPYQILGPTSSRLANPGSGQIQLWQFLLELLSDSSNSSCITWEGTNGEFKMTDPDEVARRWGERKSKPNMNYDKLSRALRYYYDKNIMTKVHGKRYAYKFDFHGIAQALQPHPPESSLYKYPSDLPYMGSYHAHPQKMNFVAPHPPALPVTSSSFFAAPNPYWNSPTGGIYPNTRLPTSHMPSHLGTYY
To be noted: protein: recombinant; tags: N-terminal GST; dsDNA, one strand shown. The procedure, abridged: as §1

Another assay deals with ELF1 (Homo sapiens, UniProt P32519 1-619). The conditions noted are these: protein: recombinant; tags: N-terminal GST; dsDNA, one strand shown. The procedure, abridged:
as §1

The next assay has as its target T5, EHF (Homo sapiens, UniProt Q9NZC4 1-300).
T5 sequence: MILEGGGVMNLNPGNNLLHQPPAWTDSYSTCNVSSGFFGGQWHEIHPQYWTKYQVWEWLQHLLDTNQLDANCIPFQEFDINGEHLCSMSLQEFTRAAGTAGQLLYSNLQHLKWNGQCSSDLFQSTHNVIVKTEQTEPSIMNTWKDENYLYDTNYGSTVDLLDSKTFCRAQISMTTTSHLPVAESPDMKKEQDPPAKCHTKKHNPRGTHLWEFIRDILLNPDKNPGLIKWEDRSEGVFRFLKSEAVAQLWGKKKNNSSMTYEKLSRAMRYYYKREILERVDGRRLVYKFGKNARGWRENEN
The conditions noted are these: protein: recombinant; tags: N-terminal GST; dsDNA, one strand shown. The procedure, abridged: as §1

The target of the next assay is SPI1 (Homo sapiens, UniProt P17947 1-270). To be noted: protein: recombinant; tags: N-terminal GST; dsDNA, one strand shown. The procedure, abridged: as §1
A further assay has as its target SPIB (Homo sapiens, UniProt Q01892 1-262). To be noted: protein: recombinant; tags: N-terminal GST; dsDNA, one strand shown. The procedure, abridged: as §1
The target of a further assay is T6, FEV (Homo sapiens, UniProt Q99581 1-238).
T6 sequence: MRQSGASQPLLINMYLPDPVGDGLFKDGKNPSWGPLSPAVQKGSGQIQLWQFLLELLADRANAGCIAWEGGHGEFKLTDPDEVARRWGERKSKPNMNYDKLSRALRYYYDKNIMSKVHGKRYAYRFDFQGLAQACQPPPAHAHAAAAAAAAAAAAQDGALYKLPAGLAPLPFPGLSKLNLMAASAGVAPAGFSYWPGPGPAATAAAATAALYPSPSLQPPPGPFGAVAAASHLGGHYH
The conditions noted are these: protein: recombinant; tags: N-terminal GST; dsDNA, one strand shown. The procedure, abridged:
as §1

A further assay deals with ETV5 (Homo sapiens, UniProt P41161 1-510). To be noted: protein: recombinant; tags: N-terminal GST; dsDNA, one strand shown. The procedure, abridged:
as §1

Another assay deals with HSF1 (Homo sapiens, UniProt Q00613 1-529). The conditions noted are these: protein: recombinant; tags: N-terminal GST; chain copies: 3; dsDNA, one strand shown. The procedure, abridged: as §1
The target of another assay is ELF4 (Homo sapiens, UniProt Q99607 1-663). To be noted: protein: recombinant; tags: N-terminal GST; dsDNA, one strand shown. The procedure, abridged:
as §1

The next assay deals with T7, ELK4 (Homo sapiens, UniProt P28324-2 1-405).
T7 sequence: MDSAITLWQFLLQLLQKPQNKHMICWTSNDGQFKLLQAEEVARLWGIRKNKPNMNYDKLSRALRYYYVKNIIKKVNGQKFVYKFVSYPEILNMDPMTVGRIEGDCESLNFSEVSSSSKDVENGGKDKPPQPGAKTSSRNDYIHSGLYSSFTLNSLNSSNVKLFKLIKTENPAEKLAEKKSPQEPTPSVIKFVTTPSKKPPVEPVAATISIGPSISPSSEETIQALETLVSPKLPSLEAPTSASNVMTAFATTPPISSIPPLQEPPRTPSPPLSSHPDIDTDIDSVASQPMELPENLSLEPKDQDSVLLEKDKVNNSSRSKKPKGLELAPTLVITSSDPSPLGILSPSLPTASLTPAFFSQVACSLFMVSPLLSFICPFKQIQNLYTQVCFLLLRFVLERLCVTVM
The conditions noted are these: protein: recombinant; tags: N-terminal GST; dsDNA, one strand shown. The procedure, abridged: as §1

For another assay, the target named is T8, ETV2 (Homo sapiens, UniProt O00321 1-342).
T8 sequence: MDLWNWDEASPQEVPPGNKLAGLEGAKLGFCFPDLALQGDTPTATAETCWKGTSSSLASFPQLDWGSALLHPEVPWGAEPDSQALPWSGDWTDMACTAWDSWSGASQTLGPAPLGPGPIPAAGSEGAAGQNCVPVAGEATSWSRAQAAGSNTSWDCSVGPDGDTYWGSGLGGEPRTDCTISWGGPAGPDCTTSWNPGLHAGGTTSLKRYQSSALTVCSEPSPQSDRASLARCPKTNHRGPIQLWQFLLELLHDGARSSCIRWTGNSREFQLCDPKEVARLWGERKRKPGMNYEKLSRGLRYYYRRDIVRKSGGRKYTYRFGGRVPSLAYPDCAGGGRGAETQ
The conditions noted are these: protein: recombinant; tags: N-terminal GST; dsDNA, one strand shown. The procedure, abridged: as §1

For a further assay, the target named is CRX (Homo sapiens, UniProt O43186 1-299). To be noted: protein: recombinant; tags: N-terminal GST; dsDNA, one strand shown. The procedure, abridged:
as §1

The target of the next assay is ETV1 (Homo sapiens, UniProt P50549 1-477). To be noted: protein: recombinant; tags: N-terminal GST; dsDNA, one strand shown. The procedure, abridged:
as §1

A further assay has as its target T9, ELK3 (Homo sapiens, UniProt P41970 1-407).
T9 sequence: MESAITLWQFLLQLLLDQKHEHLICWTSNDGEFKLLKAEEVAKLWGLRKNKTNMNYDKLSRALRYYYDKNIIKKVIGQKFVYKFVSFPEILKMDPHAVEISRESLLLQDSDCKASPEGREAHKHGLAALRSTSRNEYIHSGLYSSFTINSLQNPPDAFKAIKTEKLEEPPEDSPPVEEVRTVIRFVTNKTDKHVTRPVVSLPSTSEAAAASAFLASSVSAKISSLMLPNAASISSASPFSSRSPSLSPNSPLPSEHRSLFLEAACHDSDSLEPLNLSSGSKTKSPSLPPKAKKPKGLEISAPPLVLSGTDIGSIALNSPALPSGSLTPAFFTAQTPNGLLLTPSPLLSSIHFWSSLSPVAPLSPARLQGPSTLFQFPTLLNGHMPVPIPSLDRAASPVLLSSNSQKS
To be noted: protein: recombinant; tags: N-terminal GST; dsDNA, one strand shown. The procedure, abridged:
as §1

HSF1, sequence (Q00613 whole entry): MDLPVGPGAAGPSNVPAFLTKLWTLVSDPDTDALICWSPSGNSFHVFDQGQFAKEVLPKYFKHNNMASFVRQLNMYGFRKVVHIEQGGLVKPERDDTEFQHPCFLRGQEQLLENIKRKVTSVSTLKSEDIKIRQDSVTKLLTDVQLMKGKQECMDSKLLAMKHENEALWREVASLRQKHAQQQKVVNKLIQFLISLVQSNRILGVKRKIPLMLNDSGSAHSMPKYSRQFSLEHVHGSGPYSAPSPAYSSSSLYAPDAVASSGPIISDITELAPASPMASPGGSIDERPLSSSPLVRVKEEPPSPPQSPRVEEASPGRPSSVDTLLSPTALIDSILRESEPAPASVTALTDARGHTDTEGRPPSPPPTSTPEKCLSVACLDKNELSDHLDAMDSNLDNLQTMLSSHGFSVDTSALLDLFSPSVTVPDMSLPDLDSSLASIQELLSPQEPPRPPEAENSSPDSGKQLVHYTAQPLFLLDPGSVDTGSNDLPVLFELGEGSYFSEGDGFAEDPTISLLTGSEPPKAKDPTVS
SPIB, sequence (Q01892 whole entry): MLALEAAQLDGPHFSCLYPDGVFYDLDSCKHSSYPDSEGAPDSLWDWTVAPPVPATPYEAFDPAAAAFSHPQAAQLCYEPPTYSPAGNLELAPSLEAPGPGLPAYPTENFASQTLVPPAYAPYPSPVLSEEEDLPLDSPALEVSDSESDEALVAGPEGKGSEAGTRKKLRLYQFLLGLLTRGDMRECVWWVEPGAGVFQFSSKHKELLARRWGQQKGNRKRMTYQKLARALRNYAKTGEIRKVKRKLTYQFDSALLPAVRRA
ELF4, sequence (Q99607 whole entry): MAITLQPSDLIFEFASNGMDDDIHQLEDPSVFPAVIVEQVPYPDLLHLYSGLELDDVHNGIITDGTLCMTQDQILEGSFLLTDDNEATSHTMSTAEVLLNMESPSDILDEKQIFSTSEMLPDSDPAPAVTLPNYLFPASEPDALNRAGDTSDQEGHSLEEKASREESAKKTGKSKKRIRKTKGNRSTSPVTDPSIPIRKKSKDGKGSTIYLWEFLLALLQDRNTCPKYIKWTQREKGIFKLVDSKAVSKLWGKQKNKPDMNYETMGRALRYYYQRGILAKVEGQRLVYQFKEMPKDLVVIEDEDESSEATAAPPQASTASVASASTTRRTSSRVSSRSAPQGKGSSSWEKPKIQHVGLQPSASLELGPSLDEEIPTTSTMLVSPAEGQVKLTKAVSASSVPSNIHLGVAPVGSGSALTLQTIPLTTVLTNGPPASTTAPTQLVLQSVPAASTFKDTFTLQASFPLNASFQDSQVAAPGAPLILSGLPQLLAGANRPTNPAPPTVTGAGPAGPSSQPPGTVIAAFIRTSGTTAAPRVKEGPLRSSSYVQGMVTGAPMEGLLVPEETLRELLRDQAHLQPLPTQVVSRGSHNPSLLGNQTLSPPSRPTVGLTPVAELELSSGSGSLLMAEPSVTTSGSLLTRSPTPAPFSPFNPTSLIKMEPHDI
ELF1, sequence (P32519 whole entry): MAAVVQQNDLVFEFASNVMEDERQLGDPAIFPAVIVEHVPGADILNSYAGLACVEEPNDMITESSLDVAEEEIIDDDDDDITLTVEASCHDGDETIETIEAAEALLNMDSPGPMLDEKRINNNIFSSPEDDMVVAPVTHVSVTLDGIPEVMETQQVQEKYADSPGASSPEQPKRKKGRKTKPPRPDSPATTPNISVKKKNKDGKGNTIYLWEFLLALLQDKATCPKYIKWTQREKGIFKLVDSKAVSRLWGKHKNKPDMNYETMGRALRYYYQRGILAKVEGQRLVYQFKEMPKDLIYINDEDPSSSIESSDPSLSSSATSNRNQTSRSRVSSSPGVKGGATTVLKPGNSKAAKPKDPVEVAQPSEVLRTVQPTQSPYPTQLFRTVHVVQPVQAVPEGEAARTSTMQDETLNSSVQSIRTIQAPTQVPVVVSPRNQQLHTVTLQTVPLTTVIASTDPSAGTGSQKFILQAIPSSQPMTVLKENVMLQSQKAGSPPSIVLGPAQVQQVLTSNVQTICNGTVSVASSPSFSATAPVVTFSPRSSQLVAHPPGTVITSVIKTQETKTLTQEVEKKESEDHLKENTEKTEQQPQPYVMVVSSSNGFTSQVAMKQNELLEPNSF
ETV1, sequence (P50549 whole entry): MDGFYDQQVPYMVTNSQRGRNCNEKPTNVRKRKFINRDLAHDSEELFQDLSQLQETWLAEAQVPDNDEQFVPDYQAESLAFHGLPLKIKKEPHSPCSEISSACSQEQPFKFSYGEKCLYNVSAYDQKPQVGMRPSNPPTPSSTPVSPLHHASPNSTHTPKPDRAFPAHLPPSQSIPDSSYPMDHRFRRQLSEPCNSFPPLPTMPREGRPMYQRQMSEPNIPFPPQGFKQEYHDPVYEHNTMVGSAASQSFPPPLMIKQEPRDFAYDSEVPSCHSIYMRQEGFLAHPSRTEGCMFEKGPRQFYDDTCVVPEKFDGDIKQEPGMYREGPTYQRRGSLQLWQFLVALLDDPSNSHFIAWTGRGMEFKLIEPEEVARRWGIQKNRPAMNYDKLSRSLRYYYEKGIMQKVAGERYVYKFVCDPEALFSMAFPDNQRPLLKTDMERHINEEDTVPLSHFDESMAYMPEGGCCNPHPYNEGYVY
ETV5, sequence (P41161 whole entry): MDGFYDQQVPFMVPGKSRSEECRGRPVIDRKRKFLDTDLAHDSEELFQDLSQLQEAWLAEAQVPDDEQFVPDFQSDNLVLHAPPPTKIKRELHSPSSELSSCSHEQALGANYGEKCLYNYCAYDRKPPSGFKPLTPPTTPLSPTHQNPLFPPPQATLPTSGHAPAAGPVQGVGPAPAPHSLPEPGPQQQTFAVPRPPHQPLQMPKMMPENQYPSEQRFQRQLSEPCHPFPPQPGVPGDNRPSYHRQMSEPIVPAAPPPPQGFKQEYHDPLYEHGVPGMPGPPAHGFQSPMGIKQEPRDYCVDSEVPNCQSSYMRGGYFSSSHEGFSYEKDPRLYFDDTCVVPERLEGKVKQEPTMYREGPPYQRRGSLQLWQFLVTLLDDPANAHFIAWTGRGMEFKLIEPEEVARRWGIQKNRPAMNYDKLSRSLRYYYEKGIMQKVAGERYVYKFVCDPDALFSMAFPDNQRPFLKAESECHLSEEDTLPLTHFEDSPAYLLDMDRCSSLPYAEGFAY
CRX, sequence (O43186 whole entry): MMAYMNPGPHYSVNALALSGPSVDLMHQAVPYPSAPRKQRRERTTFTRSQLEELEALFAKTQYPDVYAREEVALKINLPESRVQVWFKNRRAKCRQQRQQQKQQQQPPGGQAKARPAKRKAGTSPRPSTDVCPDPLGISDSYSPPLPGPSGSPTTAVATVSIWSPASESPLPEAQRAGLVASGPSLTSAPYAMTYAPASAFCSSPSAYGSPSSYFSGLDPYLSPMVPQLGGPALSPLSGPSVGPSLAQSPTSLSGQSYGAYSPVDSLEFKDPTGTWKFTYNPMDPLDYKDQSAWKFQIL

Turning to GGTATA, the binding signal is 1.04 fold enrichment (6-mer frequency, TF over GST control) with FLI1; 1.16 fold enrichment (6-mer frequency, TF over GST control) with ELK1; 1.02 fold enrichment (6-mer frequency, TF over GST control) in the assay with GABPA; 1.05 fold enrichment (6-mer frequency, TF over GST control) with ERG; 1.09 fold enrichment (6-mer frequency, TF over GST control) with ELF1; 1.11 fold enrichment (6-mer frequency, TF over GST control) with EHF. Moreover, the binding signal is 1.07 fold enrichment (6-mer frequency, TF over GST control) in the assay with SPI1; 1.06 fold enrichment (6-mer frequency, TF over GST control) with SPIB; 1.08 fold enrichment (6-mer frequency, TF over GST control) with FEV; 1.1 fold enrichment (6-mer frequency, TF over GST control) in the assay with ETV5; 1.08 fold enrichment (6-mer frequency, TF over GST control) with HSF1; 1.08 fold enrichment (6-mer frequency, TF over GST control) with ELF4. The binding signal with ELK4 was 1.1 fold enrichment (6-mer frequency, TF over GST control); with ETV2, 1.05 fold enrichment (6-mer frequency, TF over GST control); with CRX, 1.02 fold enrichment (6-mer frequency, TF over GST control); in the assay with ETV1, 1.11 fold enrichment (6-mer frequency, TF over GST control).

Consider AGCATC, for which the binding signal is 1.03 fold enrichment (6-mer frequency, TF over GST control) in the assay with FLI1; 1.12 fold enrichment (6-mer frequency, TF over GST control) in the assay with ELK1; 1.03 fold enrichment (6-mer frequency, TF over GST control) with GABPA; 1.04 fold enrichment (6-mer frequency, TF over GST control) with ERG; 1.02 fold enrichment (6-mer frequency, TF over GST control) with ELF1; 1.02 fold enrichment (6-mer frequency, TF over GST control) with EHF. The binding signal in the assay with SPIB was 1.02 fold enrichment (6-mer frequency, TF over GST control); with ELK3, 1.1 fold enrichment (6-mer frequency, TF over GST control); with FEV, 1.07 fold enrichment (6-mer frequency, TF over GST control); with ETV5, 1.03 fold enrichment (6-mer frequency, TF over GST control); with HSF1, 1.02 fold enrichment (6-mer frequency, TF over GST control); in the assay with ELF4, 1.02 fold enrichment (6-mer frequency, TF over GST control). The binding signal with ETV1 is 1.08 fold enrichment (6-mer frequency, TF over GST control).
